The values below come from PMC7862700, “An all-to-all approach to the identification of sequence-specific readers for epigenetic DNA modifications on cytosine”.

What all share (assay): DAPPL (digital affinity profiling via proximity ligation, sequencing); 10 mM Tris-HCl pH 7.5, 50 mM NaCl, 1 mM DTT, 4% glycerol, room temperature, 30 min; GST-TFs on glutathione beads, 16-mer random dsDNA library, 0.1% formaldehyde crosslink after washing; high values mean tight binding
Conditions in all cases: protein: recombinant; tags: N-terminal GST; dsDNA, one strand shown

In one test the target is T1, FLI1 (Homo sapiens, UniProt Q01543 1-452).
T1 sequence: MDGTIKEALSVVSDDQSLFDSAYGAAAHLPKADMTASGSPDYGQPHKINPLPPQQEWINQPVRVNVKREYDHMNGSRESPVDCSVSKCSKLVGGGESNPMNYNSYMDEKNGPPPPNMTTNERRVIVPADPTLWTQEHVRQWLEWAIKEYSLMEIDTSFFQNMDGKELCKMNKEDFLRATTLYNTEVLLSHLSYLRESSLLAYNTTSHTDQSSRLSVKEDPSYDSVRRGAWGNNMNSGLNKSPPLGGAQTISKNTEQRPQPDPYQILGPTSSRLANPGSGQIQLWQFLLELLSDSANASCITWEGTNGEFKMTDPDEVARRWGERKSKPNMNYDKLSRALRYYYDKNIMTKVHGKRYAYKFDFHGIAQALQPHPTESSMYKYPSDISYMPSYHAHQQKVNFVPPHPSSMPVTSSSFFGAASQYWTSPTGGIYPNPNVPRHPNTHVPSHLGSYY
A digest of the protocol: (§1)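 Pools of DNA-barcoded human transcription factors, expressed in yeast as GST fusions on glutathione beads and combined with a tag-only sample, were incubated with 200 nmole of a 16-mer random double-stranded DNA library. Incubation took 30 min at room temperature in Tris/NaCl/DTT/glycerol buffer and was followed by washing, 0.1% formaldehyde crosslinking, proximity ligation (BsaI/T4 ligase, 1 h, 37 °C), PCR amplification and sequencing on an Illumina NextSeq500. Binding signal is the ratio of a hexamer's read frequency for a factor to its frequency for the tag-only sample.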

The next test addresses T2, ELK1 (Homo sapiens, UniProt P19419 1-428).
T2 sequence: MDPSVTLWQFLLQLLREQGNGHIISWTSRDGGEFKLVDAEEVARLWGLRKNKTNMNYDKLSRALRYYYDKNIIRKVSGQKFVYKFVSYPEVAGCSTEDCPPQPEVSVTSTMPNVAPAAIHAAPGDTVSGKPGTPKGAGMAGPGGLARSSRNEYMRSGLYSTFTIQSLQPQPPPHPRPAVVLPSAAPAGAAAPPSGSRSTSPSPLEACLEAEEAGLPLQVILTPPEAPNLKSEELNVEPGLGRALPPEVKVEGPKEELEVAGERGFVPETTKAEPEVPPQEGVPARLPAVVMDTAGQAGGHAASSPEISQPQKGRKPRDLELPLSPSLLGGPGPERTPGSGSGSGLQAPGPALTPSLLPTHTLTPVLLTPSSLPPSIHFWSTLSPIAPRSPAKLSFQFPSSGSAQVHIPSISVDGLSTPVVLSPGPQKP
In a few lines:
as §1

A further test concerns the target T3, GABPA (Homo sapiens, UniProt Q06546 1-454).
T3 sequence: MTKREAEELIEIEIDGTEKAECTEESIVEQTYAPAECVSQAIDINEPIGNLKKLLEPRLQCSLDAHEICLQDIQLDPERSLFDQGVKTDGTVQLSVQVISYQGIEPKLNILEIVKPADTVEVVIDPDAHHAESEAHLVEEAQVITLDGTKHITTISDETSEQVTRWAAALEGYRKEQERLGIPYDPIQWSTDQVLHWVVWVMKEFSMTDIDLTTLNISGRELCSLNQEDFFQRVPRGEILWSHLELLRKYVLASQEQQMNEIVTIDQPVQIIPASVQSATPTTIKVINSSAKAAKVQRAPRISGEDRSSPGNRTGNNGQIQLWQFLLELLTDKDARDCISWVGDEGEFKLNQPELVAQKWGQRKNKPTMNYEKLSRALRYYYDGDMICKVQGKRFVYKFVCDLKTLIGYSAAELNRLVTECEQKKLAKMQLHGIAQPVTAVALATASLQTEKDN
A digest of the protocol:
as §1

The next test addresses T4, ERG (Homo sapiens, UniProt P11308 1-479).
T4 sequence: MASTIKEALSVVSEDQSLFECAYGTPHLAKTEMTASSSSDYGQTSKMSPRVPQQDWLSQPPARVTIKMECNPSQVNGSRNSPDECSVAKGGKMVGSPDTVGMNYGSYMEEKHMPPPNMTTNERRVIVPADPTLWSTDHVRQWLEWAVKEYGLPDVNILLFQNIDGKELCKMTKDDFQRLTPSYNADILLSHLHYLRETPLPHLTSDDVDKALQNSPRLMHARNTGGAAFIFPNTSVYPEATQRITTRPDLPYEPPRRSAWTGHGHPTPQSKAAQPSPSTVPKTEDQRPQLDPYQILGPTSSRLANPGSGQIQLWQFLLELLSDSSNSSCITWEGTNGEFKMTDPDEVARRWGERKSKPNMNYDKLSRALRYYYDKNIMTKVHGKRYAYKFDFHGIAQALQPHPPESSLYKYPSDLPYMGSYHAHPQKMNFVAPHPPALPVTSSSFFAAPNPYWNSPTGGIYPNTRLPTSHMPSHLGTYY
A digest of the protocol: as §1

A further test has as its target ELF1 (Homo sapiens, UniProt P32519 1-619). In a few lines:
as §1

The next test deals with T5, EHF (Homo sapiens, UniProt Q9NZC4 1-300).
T5 sequence: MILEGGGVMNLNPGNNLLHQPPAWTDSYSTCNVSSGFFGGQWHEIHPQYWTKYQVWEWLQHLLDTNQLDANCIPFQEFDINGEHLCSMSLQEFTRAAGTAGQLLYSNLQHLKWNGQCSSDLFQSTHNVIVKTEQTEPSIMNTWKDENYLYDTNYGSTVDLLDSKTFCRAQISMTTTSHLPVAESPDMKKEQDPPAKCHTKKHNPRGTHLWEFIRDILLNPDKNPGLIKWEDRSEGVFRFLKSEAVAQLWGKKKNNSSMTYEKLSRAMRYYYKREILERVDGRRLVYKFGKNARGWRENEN
A digest of the protocol: as §1

In a further test the target is SPI1 (Homo sapiens, UniProt P17947 1-270). In a few lines:
as §1

The target in a further test is SPIB (Homo sapiens, UniProt Q01892 1-262). In a few lines: as §1
For a further test, the target named is T6, ELK3 (Homo sapiens, UniProt P41970 1-407).
T6 sequence: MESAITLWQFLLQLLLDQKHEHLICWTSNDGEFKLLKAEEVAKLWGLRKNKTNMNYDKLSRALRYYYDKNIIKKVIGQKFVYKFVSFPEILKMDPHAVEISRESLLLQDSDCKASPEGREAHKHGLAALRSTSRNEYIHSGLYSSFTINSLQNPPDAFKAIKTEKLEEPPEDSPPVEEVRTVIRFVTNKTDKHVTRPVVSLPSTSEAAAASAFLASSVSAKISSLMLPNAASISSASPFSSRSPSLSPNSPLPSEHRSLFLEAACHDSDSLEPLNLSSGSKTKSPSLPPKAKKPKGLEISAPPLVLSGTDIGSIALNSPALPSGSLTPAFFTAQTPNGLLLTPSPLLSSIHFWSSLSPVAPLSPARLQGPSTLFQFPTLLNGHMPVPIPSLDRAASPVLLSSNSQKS
In a few lines: as §1

Sequence of SPIB (Q01892 whole entry): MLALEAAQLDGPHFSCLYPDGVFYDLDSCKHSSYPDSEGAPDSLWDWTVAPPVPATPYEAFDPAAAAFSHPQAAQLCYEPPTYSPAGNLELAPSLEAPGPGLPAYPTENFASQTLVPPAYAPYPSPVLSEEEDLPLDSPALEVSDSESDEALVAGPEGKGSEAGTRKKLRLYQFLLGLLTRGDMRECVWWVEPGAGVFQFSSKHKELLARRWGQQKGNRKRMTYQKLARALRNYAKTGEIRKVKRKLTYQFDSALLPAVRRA
Sequence of ELF1 (P32519 whole entry): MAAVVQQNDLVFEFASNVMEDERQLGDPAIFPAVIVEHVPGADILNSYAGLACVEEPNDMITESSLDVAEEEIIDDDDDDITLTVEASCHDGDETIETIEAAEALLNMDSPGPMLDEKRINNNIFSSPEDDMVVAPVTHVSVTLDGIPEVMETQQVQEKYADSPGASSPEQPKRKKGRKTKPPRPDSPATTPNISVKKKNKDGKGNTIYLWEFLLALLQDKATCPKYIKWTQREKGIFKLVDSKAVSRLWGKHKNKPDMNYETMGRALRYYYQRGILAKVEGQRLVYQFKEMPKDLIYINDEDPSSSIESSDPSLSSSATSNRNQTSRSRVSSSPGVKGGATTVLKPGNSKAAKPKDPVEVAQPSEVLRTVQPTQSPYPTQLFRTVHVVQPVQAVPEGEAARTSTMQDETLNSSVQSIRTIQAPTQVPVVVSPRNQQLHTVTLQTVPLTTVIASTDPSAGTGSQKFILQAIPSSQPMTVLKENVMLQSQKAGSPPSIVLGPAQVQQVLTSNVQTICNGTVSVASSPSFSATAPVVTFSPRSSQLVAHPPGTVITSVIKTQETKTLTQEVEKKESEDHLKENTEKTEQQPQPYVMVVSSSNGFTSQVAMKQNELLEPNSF

In the case of TTGTTC, the binding signal was 1.5 fold enrichment (6-mer frequency, TF over GST control) with FLI1; 1.41 fold enrichment (6-mer frequency, TF over GST control) in the test with ELK1; 1.53 fold enrichment (6-mer frequency, TF over GST control) in the test with GABPA; 1.34 fold enrichment (6-mer frequency, TF over GST control) with ERG; 1.44 fold enrichment (6-mer frequency, TF over GST control) with ELF1; 1.64 fold enrichment (6-mer frequency, TF over GST control) with EHF. Also, the binding signal with SPI1 was 1.51 fold enrichment (6-mer frequency, TF over GST control); with SPIB, 1.57 fold enrichment (6-mer frequency, TF over GST control); with ELK3 it was 1.39 fold enrichment (6-mer frequency, TF over GST control).

For TCTTGC, the binding signal is 1.29 fold enrichment (6-mer frequency, TF over GST control) in the test with FLI1; 1.33 fold enrichment (6-mer frequency, TF over GST control) with ELK1; 1.28 fold enrichment (6-mer frequency, TF over GST control) with GABPA; 1.24 fold enrichment (6-mer frequency, TF over GST control) with ERG; 1.41 fold enrichment (6-mer frequency, TF over GST control) in the test with ELF1; 1.31 fold enrichment (6-mer frequency, TF over GST control) in the test with EHF. Moreover, the binding signal was 1.28 fold enrichment (6-mer frequency, TF over GST control) with SPI1; 1.33 fold enrichment (6-mer frequency, TF over GST control) with SPIB; 1.55 fold enrichment (6-mer frequency, TF over GST control) with ELK3.

Consider AAGTTC, for which the binding signal with FLI1 is 1.36 fold enrichment (6-mer frequency, TF over GST control); with ELK1 it was 1.36 fold enrichment (6-mer frequency, TF over GST control); in the test with GABPA, 1.47 fold enrichment (6-mer frequency, TF over GST control); with ERG it was 1.36 fold enrichment (6-mer frequency, TF over GST control); with ELF1 it was 1.34 fold enrichment (6-mer frequency, TF over GST control); in the test with EHF, 1.35 fold enrichment (6-mer frequency, TF over GST control). Also, the binding signal was 1.54 fold enrichment (6-mer frequency, TF over GST control) with SPI1; 1.51 fold enrichment (6-mer frequency, TF over GST control) in the test with SPIB; 1.36 fold enrichment (6-mer frequency, TF over GST control) with ELK3.

Turning to GTAAAA, the binding signal with FLI1 is 1.05 fold enrichment (6-mer frequency, TF over GST control); with ELK1, 1 fold enrichment (6-mer frequency, TF over GST control); with GABPA, 1.18 fold enrichment (6-mer frequency, TF over GST control); with ERG it was 1.14 fold enrichment (6-mer frequency, TF over GST control); with ELF1, 1.13 fold enrichment (6-mer frequency, TF over GST control); in the test with EHF, 1.16 fold enrichment (6-mer frequency, TF over GST control). Further, the binding signal was 1.3 fold enrichment (6-mer frequency, TF over GST control) in the test with SPI1; 1.1 fold enrichment (6-mer frequency, TF over GST control) with SPIB; 1.11 fold enrichment (6-mer frequency, TF over GST control) with ELK3.

Take AATGTA: the binding signal with FLI1 was 1.19 fold enrichment (6-mer frequency, TF over GST control); with ELK1, 1.09 fold enrichment (6-mer frequency, TF over GST control); in the test with GABPA it was 1.1 fold enrichment (6-mer frequency, TF over GST control); with ERG, 1.17 fold enrichment (6-mer frequency, TF over GST control); with ELF1 it was 1.16 fold enrichment (6-mer frequency, TF over GST control); with EHF it was 1.22 fold enrichment (6-mer frequency, TF over GST control). Further, the binding signal was 1.12 fold enrichment (6-mer frequency, TF over GST control) in the test with SPI1; 1.2 fold enrichment (6-mer frequency, TF over GST control) with SPIB; 1.17 fold enrichment (6-mer frequency, TF over GST control) with ELK3.

TCAAAA: the binding signal in the test with FLI1 was 1.12 fold enrichment (6-mer frequency, TF over GST control); with ELK1, 1.12 fold enrichment (6-mer frequency, TF over GST control); with GABPA it was 1.23 fold enrichment (6-mer frequency, TF over GST control); with ERG, 1.14 fold enrichment (6-mer frequency, TF over GST control); with ELF1 it was 1.19 fold enrichment (6-mer frequency, TF over GST control); in the test with EHF, 1.1 fold enrichment (6-mer frequency, TF over GST control). Also, the binding signal with SPI1 was 1.3 fold enrichment (6-mer frequency, TF over GST control); with SPIB, 1.15 fold enrichment (6-mer frequency, TF over GST control); with ELK3 it was 1.17 fold enrichment (6-mer frequency, TF over GST control).

As for GCTAGC, the binding signal is 1.17 fold enrichment (6-mer frequency, TF over GST control) with FLI1; 1.23 fold enrichment (6-mer frequency, TF over GST control) with ELK1; 1.18 fold enrichment (6-mer frequency, TF over GST control) with GABPA; 1.22 fold enrichment (6-mer frequency, TF over GST control) with ERG; 1.18 fold enrichment (6-mer frequency, TF over GST control) with ELF1; 1.19 fold enrichment (6-mer frequency, TF over GST control) in the test with EHF. Besides, the binding signal with SPI1 is 1.29 fold enrichment (6-mer frequency, TF over GST control); in the test with SPIB, 1.17 fold enrichment (6-mer frequency, TF over GST control); with ELK3 it was 1.22 fold enrichment (6-mer frequency, TF over GST control).
